Sampled rows, rich in hits. Any-hit rate of the full collection: about 0.92%.
RECQ1 inh-1 – inhibitors of human RECQ1 DNA helicase. RECQ1 DNA unwinding, red fluorescence kinetic read. AID 2549. Potency, µM (doses to about 57.3 µM), for the others: at the top dose activity, negative = inhibition, most hits filed as inhibitors. P46063. 240,000 compounds, 0.54% hits;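 further: plate controls were vehicle for no effect and no enzyme for full effect; nearly all actives have a fitted effect of over 30% in size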
Target sequence (P46063 whole entry, looked up): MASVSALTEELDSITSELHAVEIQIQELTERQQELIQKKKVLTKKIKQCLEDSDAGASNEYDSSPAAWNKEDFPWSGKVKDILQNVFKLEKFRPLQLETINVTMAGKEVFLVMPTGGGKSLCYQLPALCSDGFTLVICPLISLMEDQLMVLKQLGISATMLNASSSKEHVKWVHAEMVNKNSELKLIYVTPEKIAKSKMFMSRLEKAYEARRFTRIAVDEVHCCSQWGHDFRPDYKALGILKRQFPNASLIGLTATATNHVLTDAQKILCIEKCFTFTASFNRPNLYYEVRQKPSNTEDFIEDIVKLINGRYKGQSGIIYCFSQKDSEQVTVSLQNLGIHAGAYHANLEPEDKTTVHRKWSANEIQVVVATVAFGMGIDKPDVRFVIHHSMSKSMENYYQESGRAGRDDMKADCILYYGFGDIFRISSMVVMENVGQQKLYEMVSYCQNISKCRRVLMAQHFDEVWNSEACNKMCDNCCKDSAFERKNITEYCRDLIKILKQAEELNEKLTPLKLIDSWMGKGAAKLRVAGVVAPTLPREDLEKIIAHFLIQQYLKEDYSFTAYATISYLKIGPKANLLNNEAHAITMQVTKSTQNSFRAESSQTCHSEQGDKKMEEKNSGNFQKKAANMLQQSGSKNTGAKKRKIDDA
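RECQ1T1 50 nM; forked duplex (20 bp + 30-nt ss tails) 200 nM, ATP 2 mM final; pH 8.0, 2 mM MgCl2, 2.5 ug/ml poly(dI-dC); 15 min compound preincubation; discontinuous kinetic read over 2 h at RT.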
APE1 inh – blocks human APE1 abasic DNA cleavage | 350,000 compounds, 0.35% hits | AID 2517 | Potency, µM (highest dose often 65.8 µM), inactives show at the highest dose activity change, negative = inhibition, actives largely listed as inhibitors | recombinant APE1, TAMRA/BHQ-2 abasic DNA cleavage fluorescence | P27695;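 further: plate controls were vehicle for no effect and reference inhibitor for full effect; nearly all actives have a fitted effect of over 55% in size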
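Kinetic fluorescence read (525 ex/598 em nm, three reads 60 s apart) of AP-site incision; signal = third minus first read. Enzyme 0.75 nM, dual-labelled THF duplex 50 nM, compound preincubation 15 min RT.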
BLM helicase inh – Bloom syndrome helicase (human) inhibition; AID 2528; 350,000 compounds, 0.2% hits; P54132; recombinant BLM DNA unwinding, fluorescence dequenching; Potency, µM (doses to about 56.1 µM), inactives show at the top dose activity change, negative = inhibition, hits mostly inhibitors;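 further: plate controls were vehicle for no effect and no enzyme for full effect; nearly all actives have a fitted effect of over 35% in size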
FEN1 inhibitor – human FEN1 inhibition. P39748. Recombinant FEN1 flap cleavage, fluorescence, 15 min. Potency, µM (top dose mostly 114 µM), for inactives: at the top dose activity change, negative = inhibition, usual class: inhibitors. 390,000 compounds, 0.35% hits; further: nearly all actives have a fitted effect of over 65% in size
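In this screen, 50 nM flap DNA substrate was added to 10 nM FEN1 pretreated with compound for 15 min at room temperature; cleavage was followed with reads at 0 and 15 min, and Hill fitting gave concentration–response parameters.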
TDP1 block – inhibitors of human tyrosyl-DNA phosphodiesterase TDP1; Potency, µM (doses to about 130 µM), without a hit: top-dose activity change, negative = inhibition, most hits filed as inhibitors; Q9NUW8; recombinant TDP1, AlphaScreen DNA substrate cleavage; 350,000 compounds, 0.28% hits; further: nearly all actives have a fitted effect of over 40% in size
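Compounds were preincubated with Tdp1 (1 nM final) for 15 min at room temperature before substrate (15 nM final) started a 5 min reaction; beads (10 ug/ml final) were then added for 10 min before AlphaScreen detection.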
RECQ1 inh conf – confirmation of human RECQ1 helicase inhibitors | AID 2708 | RECQ1 helicase DNA unwinding, fluorescence | shares compounds with RECQ1 inh-1 | Potency, µM (titrated, usually from 229 µM), without a hit: top-dose activity change, negative = inhibition, most hits filed as inhibitors | 610 compounds, 28% hits; further: nearly all actives have a fitted effect of over 45% in size
ADP FP counter – ADP displacement flagged in RECQ1 inhibitor counter-screen | ADP fluorescence polarization displacement counterscreen | 530 compounds, 27% hits | AID 2711 | shares compounds with RECQ1 inh-1 | Potency, µM (doses to about 228 µM), for inactives: at the highest dose activity change, negative = inhibition, hits mostly inhibitors; further: nearly all actives have a fitted effect of over 45% in size
RECQ1 inh-2 – blocks human RECQ1 DNA unwinding; shares compounds with RECQ1 inh-1; recombinant RECQ1 DNA unwinding, red fluorescence; Potency, µM (titrated, usually from 119 µM), for the others: top-dose activity, negative = inhibition, hits mostly inhibitors; 1,100 compounds, 15% hits; further: nearly all actives have a fitted effect of over 50% in size
An asterisk follows results filed as active; i = inactive; ? = inconclusive; nt = not tested or not shown; [ ] = another dose, or the depositor's remark. The call rests on the fitted dose curve; in most records, active means well fitted curve in the direction sought with a large enough effect; inconclusive means small, poorly fitted or top-dose-only effect, or another doubt; inactive means no such curve, though single readings can be large; an effect the other way counts as inactive or inconclusive. Unless noted, on the % scale 0 is the no-effect control and ±100 the full control effect; potency means the concentration at half of the fitted maximal effect.

SMILES | RECQ1 inh-1 | APE1 inh | BLM helicase inh | FEN1 inhibitor | TDP1 block | RECQ1 inh-2 | others
NC(=O)c1cccc(C[C@H](C(=O)O)N2C(=O)c3ccc(C(=O)O)cc3C2=O)c1 | -2% | ? | 6% | nt | 4% | nt
CC(=O)Oc1ccc(C(=O)[C@H]2[C@H]3C(=O)N(c4ccc5ccccc5c4)C(=O)[C@H]3[C@@H]3C=CC=NN32)cc1 | 32µM* | 13% | -11% | 10% | 1% | ?
CCn1c(SCC(=O)Nc2nc(-c3ccccc3)cs2)nnc1-c1ccccc1 | -3% | -7% | -2% | -7% | 4% | nt | RECQ1 inh conf=?;ADP FP counter=17%
O=C(NCc1ccncc1)c1ccc(NS(=O)(=O)c2ccccc2)cc1 | nt | nt | nt | -4% | nt | nt
C(=N\Nc1nc(-c2ccccc2)cs1)/c1cccnc1 | -21% | 21% | -8% | 2% | 5% | nt
O=C(CCc1nc2ccccc2s1)NC1CCOC1=O (configuration not stated) | ? | -16% | 2% | -4% | -4% | ?
COc1cccc(C(C(=O)NCc2ccco2)N(C(=O)Cn2nnc3ccccc32)C2CC2)c1OC (configuration not stated) | ? | 0% | -1% | 9% | 1% | -11%
Cc1ccc(C)c2[nH]c(=O)c(CN(Cc3ccc4c(c3)OCO4)Cc3nnnn3Cc3ccco3)cc12 | 22µM* | ? | -17% | -1% | 4% | -13%
COC(=O)Cn1c(=NC(=O)c2ccc(S(=O)(=O)N3CCc4ccccc4C3)cc2)sc2cc(OC)ccc21 | i | 12% | -3% | -1% | -3% | nt | RECQ1 inh conf=0%;ADP FP counter=10%
CC(=O)Cn1c2ccccc2n2nc(CCC(=O)O)c(=O)nc12 | 6% | 2% | -7% | 0% | 3% | nt
CN(C)c1ccc(/C=C/c2ccnc3ccc(I)cc23)cc1 | nt | nt | nt | -4% | nt | nt
CCOC(=O)CCN1C(=O)[C@H]2[C@H]3[C@H](O)[C@H](O)C/C(=N/NC(=O)OCc4ccccc4)[C@@H]3CC[C@@H]2C1=O | 3%[11.5 µM] | ? | 0%[12.4 µM] | nt | 7%[21 µM] | nt
CC(NC(=O)COC(=O)c1cc(NS(=O)(=O)c2ccc(Cl)c([N+](=O)[O-])c2)ccc1O)C1CC2CCC1C2 (configuration not stated) | -9% | -12% | -15% | -17% | 7% | nt
CCOC(=O)/C(C#N)=C/c1cccn1-c1ccc(Cl)cc1 | -17% | -3% | -5% | 8% | -1% | nt
CC(=O)OCC1=C(C(=O)O)N2C(=O)[C@@H](NC(=O)Cc3ccccc3)[C@H]2SC1 | nt | nt | nt | 14% | nt | nt
Cc1ccc2c(c1)ncc[n+]2CC(=O)c1ccc(Cl)cc1Cl | nt | nt | nt | -20% | nt | nt
Cc1ccc(-n2c(Cc3cccn3C)nnc2SCC(=O)N2CCc3ccccc32)cc1 | 0.22µM* | 9% | -17% | -17% | 10% | -9% | RECQ1 inh conf=17%[114 µM];ADP FP counter=14%[91.9 µM]
Cn1cnc([N+](=O)[O-])c1Oc1cccc2ccccc12 | 5µM* | 18% | 1% | -5% | 4% | -16%
O=C(O)CCC(=O)N1N=C(c2ccco2)CC1c1cccs1 (configuration not stated) | -4% | 5% | -2% | 9% | -3% | nt | RECQ1 inh conf=-4%;ADP FP counter=5%
Cc1[nH][nH]c(=O)c1C(c1ccc(-c2ccc(Cl)c(Cl)c2)o1)c1c(C)[nH][nH]c1=O | ? | ? | -26% | -22% | 13% | ?
NC(C(=O)O)c1cc(O)cc(O)c1 (configuration not stated) | ? | ? | nt | nt | -9% | nt
COc1ccc(OC)c(CNC(=O)C(C)n2c(C)c3cnn(-c4ccccc4)c(=O)c3c2C)c1 (configuration not stated) | nt | nt | 2% | 3% | 5% | nt
NC(=O)c1ccc(N=Nc2c(O)c3ccccc3[nH]c2=O)cc1 | 8% | 4% | -10% | nt | 3% | nt
CN(c1ccc(/C=C/c2ccccc2)cc1)P1(=O)NCCCO1 (configuration not stated) | nt | nt | nt | -13% | nt | nt
CCOC(=O)c1c(S(=O)(=O)N2CCCC(C(=O)NCc3ccc(Cl)cc3)C2)c(C)n(C)c1C (configuration not stated) | nt | nt | -1% | -10% | 0% | nt
SMILES | RECQ1 inh-1 | APE1 inh | BLM helicase inh | FEN1 inhibitor | TDP1 block | RECQ1 inh-2 | others
Cc1ccc2cccc(O)c2n1 | nt | nt | nt | 13% | nt | nt
C=CCOC(=O)C(C(C)=O)C(NC(=O)OC)c1cccc(C(F)(F)F)c1 (configuration not stated) | i[11.5 µM] | ? | -1%[12.4 µM] | nt | 3%[21 µM] | nt
CCc1cc(=O)oc2cc(C)c(CN3CCCCC3)c(O)c12 | 10µM* | 22µM* | 18µM* | 50µM* | nt | -15% | RECQ1 inh conf=?;ADP FP counter=63µM*
COc1cc(OC)cc(C(=O)NNC(=O)c2ccc(S(=O)(=O)N3CC(C)OC(C)C3)cc2)c1 (configuration not stated) | 0% | -12% | 1% | -3% | 3% | nt | RECQ1 inh conf=10%;ADP FP counter=-1%
Oc1ccc(C2Oc3cc(O)cc(O)c3CC2O)cc1 (configuration not stated) | i | -7% | 3% | nt | 8%[56.1 µM] | nt
O=C(CN1C(=O)/C(=C\c2ccco2)SC1=S)Nc1ccc(O)cc1C(=O)O | nt | -39% | 5% | -6% | -13% | nt
Nc1c(C(=O)Nc2ccccc2F)sc2nc(-c3cccnc3)ccc12 | 32µM* | 13% | -6% | 1% | -2% | -15%
COc1ccc(-c2cnnc(N/N=C/c3ccc(O)cc3)n2)cc1 | -2% | 1% | -4% | -8% | 0% | nt
CCN(CC)S(=O)(=O)c1ccc(OC)c(NC(=O)/C=C/c2ccco2)c1 | 25µM* | -10% | -18% | -18% | nt | -28%
CC(C)OC(=O)c1cccc(C(=O)Oc2ccccc2)n1 | -14% | -3% | -1% | -5% | 0% | nt
Cn1c2cc(Br)sc2c2cnn(Cc3ccc(F)cc3F)c(=O)c21 | nt | -6% | nt | -23% | 2% | nt
O=C(CSc1n[nH]c(-c2ccccc2)n1)c1ccc(O)c(O)c1 | 20µM* | ? | -2% | -1% | 2% | ?
CCOC(=O)c1cccc(NC(=O)C2CCN(S(=O)(=O)c3ccc4c(c3)oc(=O)n4C)CC2)c1 | nt | nt | -5% | 17% | -1% | nt
COc1ccc(-c2oc3cc(OC)c(OC(C)=O)c(OC)c3c(=O)c2OC)cc1OC(C)=O | -3% | -5% | -4% | nt | 8% | nt
CCCCN(c1ccccc1)S(=O)(=O)c1ccc2c(c1)CCN2C(=O)CCC(=O)O | -10% | -9% | -4% | -2% | 1% | nt | RECQ1 inh conf=0%;ADP FP counter=?
